The panel holds about 83,000 compounds, 20% with a hit somewhere; the sample as a whole holds those more often.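 A percent growth of 40 corresponds to 60% growth inhibition; 0 means no net growth; -100 means all cells died. Active threshold: below 10.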 Activity calls are given as the source filed them.
Key:
Assay in all cases: NCI-60 one-dose screen, 48 h (100 = growth as untreated, 0 = no growth, -100 = all killed)
Conditions in all cases: 10 µM unless noted
[1] = system: T-47D breast
[2] = system: BT-549 breast
[3] = system: MDA-MB-435 melanoma
[4] = system: SW-620 colon
[5] = system: MCF7 breast
[6] = system: HCT-116 colon
[7] = system: HCC-2998 colon
[8] = system: KM12 colon

Measured: growth

COc1ccccc1/C=N\Nc1ccc([N+](=O)[O-])cn1
inactive: [1] 94.8% | [2] 101% | [3] 104% | [4] 124% | [5] 96.2% | [6] 96.5% | [7] 100% | [8] 106%

C=C1C(=O)O[C@H]2[C@H]1CC/C(COC(=O)NCc1cn(C)c3ccccc13)=C\CC[C@@]1(C)O[C@@H]21
inactive: [7] 49.1% | [8] 39.5%
active: [1] -54.1% | [2] -54.3% | [3] -30.4% | [4] -48.4% | [5] 3.65% | [6] -97.2%

CC(=O)Cc1ccccn1
inactive: [1] 108% | [2] 97.8% | [3] 102% | [4] 108% | [5] 97.8% | [6] 107% | [7] 111% | [8] 105%

Oc1ccc(-c2nc3ccccc3s2)cc1CN(Cc1ccccn1)Cc1ccccn1
active: [7] 5.52%
inactive: [1] 12.8% | [2] 18.5% | [3] 26.6% | [4] 20.1% | [5] 14.8% | [6] 15.5% | [8] 24.8%

CC(=O)O[C@@H]1CC2C(C)(C)CCCC2(C)C2=C1C(=O)C(C(C)C)=CC2=O (stereo partly drawn)
active: [1] -7.86% | [2] -13% | [3] -28.1% | [4] -52.5% | [5] 3.73% | [6] -24.4% | [7] -60% | [8] -48.7%

O=C1Nc2ccc(Br)cc2/C1=N/c1nc(-c2ccccc2)cs1
inactive: [1] 58.9% | [2] 73.2% | [3] 97.8% | [4] 88.6% | [5] 67.4% | [6] 75.6% | [7] 109% | [8] 88.3%

CC(C)(C)c1nn(-c2ccccc2)c2c1C(=O)CSC(c1ccc3c(c1)OCO3)N2 (stereo not drawn)
inactive: [1] 84.4% | [2] 112% | [3] 99.6% | [4] 108% | [5] 90.3% | [6] 85.6% | [7] 105% | [8] 101%

C=C1C(=O)O[C@H]2[C@H]1CC/C(COC(=O)NCc1c[nH]c3ccc(OC)cc13)=C\CC[C@@]1(C)O[C@@H]21
inactive: [3] 22.3% | [7] 45.1% | [8] 51.3%
active: [1] -52% | [2] -24% | [4] -57.6% | [5] 5.33% | [6] -79.4%

CCN(CC)CCCCCCCCNc1c2ccc(Cl)cc2nc2ccc(OC)cc12
active: [1] -37.9% | [2] -82.6% | [3] -81.9% | [4] -31.9% | [5] -75.1% | [6] -63.8% | [7] -89.1% | [8] -49.5%

Fc1cc(-c2cnc3nonc3n2)c(Cl)cc1Cl
active: [6] 7.65%
inactive: [1] 63.2% | [2] 99.7% | [3] 90.1% | [4] 38.7% | [5] 69.7% | [7] 103% | [8] 88.2%

c1csc(-c2cnc3nonc3n2)c1
inactive: [1] 45.9% | [2] 87.3% | [3] 98.6% | [4] 99.7% | [5] 61.3% | [6] 66.6% | [7] 112% | [8] 91.5%

Clc1ccc(-c2cnc3nonc3n2)s1
inactive: [1] 58.4% | [2] 93.8% | [4] 82.6% | [5] 38.7% | [6] 67% | [7] 109% | [8] 77.1%
active: [3] -10.6%

CCN(CC)CC(=O)Nc1c(C)ccc(N)c1C
inactive: [1] 96.6% | [2] 97.2% | [3] 99.8% | [4] 104% | [5] 92.4% | [6] 84% | [7] 96.8% | [8] 114%

COc1cc(CN(c2ccc(C)cc2)C2OC(=O)c3ccccc32)cc(OC)c1OC (stereo not drawn)
inactive: [1] 53.8% | [2] 20.8% | [4] 36.2% | [5] 13.9% | [8] 17.1%
active: [3] -17.8% | [6] 6.74% | [7] 4.25%

Cc1cc(Nc2c3ccccc3nc3ccccc23)ccc1NS(C)(=O)=O
inactive: [1] 45% | [2] 78.7% | [3] 36.8% | [4] 21.8% | [5] 27.4% | [6] 13.7% | [7] 50.8% | [8] 40.5%

CCC1=CC2CN(C1)Cc1c([nH]c3ccccc13)[C@@](C(=O)OC)(c1cc3c(cc1OC)N(C)[C@H]1[C@@](O)(C(=O)OC)[C@H](OC(C)=O)[C@]4(CC)C=CCN5CC[C@]31[C@@H]54)C2 (stereo partly drawn)
active: [2] -27.2% | [3] 2.28% | [5] 8.05% | [6] -9.83% | [7] -36% | [8] 0.29%
inactive: [1] 76.1% | [4] 29.1%
